# Source: PubChem BioAssay AID1946 (Johns Hopkins Ion Channel Center, 2009)
# About 180 (7.5%) of roughly 2,400 compounds were called active. The entries come from a sample that favours actives as a whole. A number with no mark means an inactive call.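 The calls were made as follows: active = readout below zero, meaning a drop past 3 SD under the dofetilide-free negative control mean; inactive = the rest.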
# Target: Potassium voltage-gated channel subfamily KQT member 2 (Rattus norvegicus) (UniProt O88943)
# Sequence (O88943 whole entry, looked up): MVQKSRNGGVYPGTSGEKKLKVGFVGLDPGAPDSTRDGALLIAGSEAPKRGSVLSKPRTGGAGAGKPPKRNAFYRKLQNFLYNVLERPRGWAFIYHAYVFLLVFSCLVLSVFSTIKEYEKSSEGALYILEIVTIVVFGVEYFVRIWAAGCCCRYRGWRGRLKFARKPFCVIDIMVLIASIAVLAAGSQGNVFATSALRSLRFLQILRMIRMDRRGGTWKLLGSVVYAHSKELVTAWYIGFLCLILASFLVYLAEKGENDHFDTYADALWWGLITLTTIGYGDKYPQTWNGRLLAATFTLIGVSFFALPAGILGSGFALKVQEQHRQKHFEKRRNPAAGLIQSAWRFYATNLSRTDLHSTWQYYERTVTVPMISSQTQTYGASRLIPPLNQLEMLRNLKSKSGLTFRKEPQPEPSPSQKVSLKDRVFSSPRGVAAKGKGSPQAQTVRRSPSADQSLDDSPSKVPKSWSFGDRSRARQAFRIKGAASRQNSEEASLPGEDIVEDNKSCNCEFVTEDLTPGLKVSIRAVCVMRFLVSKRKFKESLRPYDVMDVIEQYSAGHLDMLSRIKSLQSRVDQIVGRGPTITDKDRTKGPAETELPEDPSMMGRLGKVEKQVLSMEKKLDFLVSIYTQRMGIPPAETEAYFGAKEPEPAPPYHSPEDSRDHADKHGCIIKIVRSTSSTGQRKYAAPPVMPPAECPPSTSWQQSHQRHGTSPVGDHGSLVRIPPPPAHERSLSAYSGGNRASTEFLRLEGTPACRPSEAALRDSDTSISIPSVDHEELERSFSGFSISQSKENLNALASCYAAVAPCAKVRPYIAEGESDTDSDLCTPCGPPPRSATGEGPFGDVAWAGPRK
# Test: KCNQ2 blockade in CHO cells – cell-based, FluxOR thallium flux, counter-screen for hERG block protector project, confirmation (AID 1946)
# Settings: FluxOR thallium flux fluorescence, at 10 µM, stronger effect = lower value, zero marks the 3-SD hit cutoff
row,SMILES,activity change vs negative control
1,CCOC(=O)CSc1nnc(NC(=O)c2ccc3c(c2)OCO3)s1,5.6%
2,CC(CCc1ccccc1)NC(=S)NC(=O)c1ccco1 (stereo not drawn),43%
3,Cn1c(=S)[nH]c2sc3c(c2c1=O)CCC(C(C)(C)C)C3 (stereo not drawn),99.8%
4,COc1ccc(-c2cc(C(=O)N3CCCC3)no2)cc1OC,24%
5,S=c1nc(Cc2ccc(Cl)cc2)[nH]c2ccccc12,51.9%
6,C=CCn1c(=S)[nH]c2scc(-c3cccs3)c2c1=O,121%
7,O=S(=O)(Nc1ccc(O)c2ccccc12)c1ccc(F)cc1,1.7%
8,COc1cc(C(=O)Nc2ccc(O)cc2C(=O)O)ccc1OC(C)=O,3.8%
9,O=C(c1csc(Nc2ccccc2Cl)n1)N1CCCC1,0%
10,O=C(NC(=S)Nc1cccc(Cl)c1N1CCCCC1)c1cccs1,1.9%
11,CCOC(=O)c1c(NS(C)(=O)=O)sc2c1CCC(C)C2 (stereo not drawn),40.9%
12,CC(OC(=O)c1cc2c(s1)CCCCC2)C(=O)NC(N)=O (stereo not drawn),-1.8% (active)
13,O=C(NC(=S)Nc1nc2ccccc2s1)c1cccs1,38.4%
14,CN1C(=O)c2ccc(C(=O)NCc3ccccc3)cc2C1=O,10.5%
15,Cc1ccc(NC(=O)CSc2nnc(C3CC3)n2CC2CCCO2)c(C)c1 (stereo not drawn),-4.1% (active)
16,CCOc1cc(N2CCOCC2)c(OCC)cc1NC(=O)CCC1CCCC1,104%
17,CCSc1nnc(NC(=O)CC(C)C)s1,10.8%
18,CS(=O)(=O)N1CCC(C(=O)Nc2c(F)cccc2F)CC1,16.7%
19,CCn1c(=S)[nH]c2c(c1=O)C(C)(C)Cc1ccccc1-2,49.8%
20,O=C(NC(=S)NCc1ccccc1)c1ccc(Br)o1,93.4%
21,C/C(O)=C/c1nc2ccccc2[nH]c1=O,-2% (active)
22,CCCn1c(=S)[nH]c2sc3c(c2c1=O)CCCC3,95%
23,O=C(NC(=S)N(CCc1ccccc1)CCc1ccccc1)c1ccco1,67.4%
24,COc1ccccc1NC(=O)C1CCCN1C(=O)Nc1ccc(F)cc1 (stereo not drawn),1.7%
25,COc1ccc(C(=O)NNC(=O)C(=O)Nc2cccc3ccccc23)cc1,80.5%

row,SMILES,activity change vs negative control
1,Cc1ccc(Cc2c[nH]c(=S)s2)cc1,76.4%
2,CNC(=S)Nc1sc2c(c1C(=O)OC)CCC2,31.9%
3,C=CCN(c1ccc(Cl)cc1)S(=O)(=O)c1cccc(C(=O)O)c1,26.2%
4,CCOc1ccc(-c2c(=O)n(O)c3ccccc3[n+]2[O-])cc1,83.3%
5,CCC1=NN(C(=O)c2ccc(Cl)cc2)C(O)(c2ccc(C)cc2)C1 (stereo not drawn),11.1%
6,O=C(CCN1C(=O)/C(=C\C=C\c2ccccc2)SC1=S)Nc1cccc(C(=O)O)c1,0.8%
7,Nc1nnc(SCC(=O)OCc2ccc(F)cc2)s1,-2.1% (active)
8,COc1cc(/C=C2/SC(=S)N(CC(=O)O)C2=O)ccc1OCC(=O)Nc1ccc(C)c(C)c1,-3.8% (active)
9,Cc1cccc(NC(=S)NC(=O)c2ccc(Br)o2)c1,69.7%
10,S=c1[nH]cc(Cc2ccccc2)s1,25.1%
11,COC(=O)c1sc(NC(=S)NC(=O)c2ccccc2C)nc1C,41%
12,COc1cccc2sc(Nc3nnc(-c4ccc(F)cc4)o3)nc12,69.1%
13,COc1ccc(C(=O)CC(=O)C(=O)Nc2ccccc2Cl)cc1,73.9%
14,Oc1c(Br)cc(Cl)cc1C=Nc1ccccc1Br,57.7%
15,Cc1ccccc1OCC(=O)NNC(=O)c1ccc2c(=O)n3c(nc2c1)CCC3,-0.9% (active)
16,CCOC(=O)C(=CNc1cc(C)ccn1)C(=O)OCC,18.2%
17,COC(=O)c1ccc(C(=O)NC(=S)Nc2nc3c(s2)CCCC3)cc1,37.8%
18,Cc1c(/C=C2\SC(=O)N(CC(=O)Nc3ccc4c(c3)OCO4)C2=O)c2ccccc2n1C,8%
19,O=C(NC(=S)NCCc1ccccc1)c1cccc(Cl)c1,5.4%
20,Cc1ccc(NC(=S)NC(=O)c2ccc(-c3ccccc3)cc2)cc1,10.9%
21,CCn1cc(C(=O)NCCN(C)C)c(=O)c2cc(F)c(N3CCN(C)CC3)cc21,-0.9% (active)
22,CC(C)N1CC(C(=O)Nc2ccc(Cl)c(Cl)c2)CC1=O (stereo not drawn),-0.8% (active)
23,CCCCn1c(N)c(C(=S)NC(=O)CC(C)(C)C)c(=O)n(C)c1=O,40.5%
24,NC(=O)c1nsc(C(=O)N(CC(=O)NCc2ccccc2)c2ccc(F)cc2)c1N,-0.6% (active)
25,COc1ccc(CCNC(=O)C(=O)Nc2ccc3c(c2)OCO3)cc1OC,8.8%

row,SMILES,activity change vs negative control
1,CCOC(=O)c1cnn(-c2nc(SC)nc3sc4c(c23)CCCC4)c1N,5.9%
2,COc1ccc(-n2c(O)c(/C=C3\C=Nc4ccccc43)c(=O)[nH]c2=O)cc1,-8.7% (active)
3,CCN(C(=S)NC(=O)c1ccccc1Br)C1CCCCC1,93.4%
4,O=C(NC(=S)NNC(=O)c1cccs1)c1ccc(Br)o1,18.8%
5,CSc1nc2sc3c(c2c(=S)[nH]1)CC(C)(C)OC3,95%
6,CCOC(=O)Cc1nc2ccccc2o1,11.7%
7,Nn1c(SCC(=O)Nc2ccc(OC(F)F)cc2)nnc1-c1ccco1,-0.2% (active)
8,COc1ccc(NC(=S)NC(NC(=O)c2cccc3ccccc23)C(Cl)(Cl)Cl)c([N+](=O)[O-])c1 (stereo not drawn),-0.3% (active)
9,O=C(COc1ccc2ccccc2c1)NNC(=O)C(=O)Nc1ccccc1,61.8%
10,S=c1[nH]c2cc(-c3ccccc3)ccc2o1,114%
11,C=CCN(CC=C)C(=S)NC(=O)c1ccc(OC)cc1,31.6%
12,Cc1ccc(S(=O)(=O)N2CCOCC2)cc1NC(=O)CSc1nc2ccccc2c(=O)n1Cc1ccccc1,13.7%
13,Cc1cccc(C(=O)NC(=S)NNC(=O)COc2c(C)cccc2C)c1,-13.3% (active)
14,C=CCn1c(=S)[nH]c2cc(-c3ccccc3)sc2c1=O,17.5%
15,CCOC(=O)c1sc2ncnc(NCC(c3cccs3)N(C)C)c2c1C (stereo not drawn),61%
16,Cc1ccc(OCc2ccoc2C(=O)O)cc1C,45.7%
17,Cc1c(C(=O)NNC(=O)c2ccncc2)oc2ccc(Br)cc12,-1.5% (active)
18,CCOC(=O)C1CCN(S(=O)(=O)c2cccc3nonc23)CC1,20.3%
19,COc1cccc([C@@H]2Oc3ccc(OC)cc3C(=O)[C@H]2OC(=O)NCc2ccc3c(c2)OCO3)c1,2.3%
20,COc1ccc(CC(=O)Nc2ccc(-c3noc(-c4ccccc4OC)n3)cc2)cc1,7%
21,CCn1ncc(Cl)c1C(=O)NC(=S)Nc1ccccc1Br,51.3%
22,O=C(NC(=S)N1CCc2ccccc21)c1ccc(Br)o1,41%
23,O=c1c2cc(Br)ccc2nc(-c2ccc([N+](=O)[O-])cc2)n1O,66.7%
24,O=C(NC(=S)N(CC1CCC1)CC1CCCO1)c1cccc([N+](=O)[O-])c1 (stereo not drawn),63.2%
25,Cc1csc(NC(=O)c2cc3c(s2)CCCC3)n1,49.2%

row,SMILES,activity change vs negative control
1,Cc1cccc(/C=N/n2c(COc3ccccc3)n[nH]c2=S)c1,14.1%
2,CCC1CCc2c(sc(NC(=O)C3CC=CCC3C(=O)O)c2C#N)C1 (stereo not drawn),32.7%
3,O=C(COc1ccc(Cl)cc1Cl)NC(=S)N1CCCc2ccccc21,0.8%
4,O=C(NC(=S)NCCC1=CCCCC1)c1ccc(Br)o1,26.5%
5,COc1cccc(C(=O)Nc2cccc(-c3ccc(N4CCOCC4)nn3)c2)c1,5.2%
6,Cc1c(C(=O)NC(=S)NCc2cccnc2)oc2ccccc12,5.5%
7,Cc1cc(-c2nnc(SCC(=O)Nc3ccc(C(F)(F)F)cc3)n2C)no1,8.3%
8,S=c1nc(Cc2ccccc2)[nH]c2ccccc12,98.8%
9,O=C(N/N=C/c1cc([N+](=O)[O-])ccc1O)c1ccc(COc2ccc3c(c2)CCC3)o1,-19.7% (active)
10,O=C(NNC(=S)NC(=O)c1sc2ccccc2c1Cl)c1ccc(Cl)cc1,32.9%
11,O=C(CCCc1c[nH]c2ccccc12)Nc1ccc(S(=O)(=O)Nc2ncccn2)cc1,-0.6% (active)
12,CC(C)Oc1cccc(C(=O)NC(=S)N2CCN(c3ccc(C(F)(F)F)cc3[N+](=O)[O-])CC2)c1,11.4%
13,C=CCn1c(SCC(=O)NCC2CCCO2)nnc1-c1ccccc1 (stereo not drawn),8.9%
14,CC1=NN(C(=O)c2ccc(Cl)cc2)C(O)(c2ccccc2)C1 (stereo not drawn),16%
15,O=C(NC(=S)Nc1ccc(C(F)(F)F)cc1)c1csnn1,110%
16,Cc1ccc(S(=O)(=O)NC(=S)NC2CCCCC2)cc1,19.8%
17,Cn1cc(CCC(=O)N2CCCC(Nc3ccc(F)cc3)C2)cn1 (stereo not drawn),-2% (active)
18,O=C(NC(=S)N(CCCCO)C1CCCCC1)c1sc2ccccc2c1Cl,53.8%
19,Cc1ccc(C(=O)NNC(=S)NC(=O)c2ccccc2)cc1,-4.5% (active)
20,Cc1cc(C)c(-c2cc(NC(=O)COC(=O)c3ccc(NC(=O)CC#N)cc3)n(-c3ccccc3)n2)cc1C,7.4%
21,O=[N+]([O-])c1ccc(-c2ccc(/C=N/n3cnnc3)o2)c(Br)c1,3.2%
22,CCC1=NN(C(=O)c2ccc(Cl)cc2)C(O)(c2ccccc2)C1 (stereo not drawn),-0.9% (active)
23,C=CCn1c(=S)[nH]c2scc(-c3ccc(C)o3)c2c1=O,102%
